About 8,800 targets were measured; listed, in parts, are those with a hit and a random draw of the rest. About 0.5% of all pairs of compound and target were hits.

UniProt P51116, sequence (P51116 whole entry, looked up): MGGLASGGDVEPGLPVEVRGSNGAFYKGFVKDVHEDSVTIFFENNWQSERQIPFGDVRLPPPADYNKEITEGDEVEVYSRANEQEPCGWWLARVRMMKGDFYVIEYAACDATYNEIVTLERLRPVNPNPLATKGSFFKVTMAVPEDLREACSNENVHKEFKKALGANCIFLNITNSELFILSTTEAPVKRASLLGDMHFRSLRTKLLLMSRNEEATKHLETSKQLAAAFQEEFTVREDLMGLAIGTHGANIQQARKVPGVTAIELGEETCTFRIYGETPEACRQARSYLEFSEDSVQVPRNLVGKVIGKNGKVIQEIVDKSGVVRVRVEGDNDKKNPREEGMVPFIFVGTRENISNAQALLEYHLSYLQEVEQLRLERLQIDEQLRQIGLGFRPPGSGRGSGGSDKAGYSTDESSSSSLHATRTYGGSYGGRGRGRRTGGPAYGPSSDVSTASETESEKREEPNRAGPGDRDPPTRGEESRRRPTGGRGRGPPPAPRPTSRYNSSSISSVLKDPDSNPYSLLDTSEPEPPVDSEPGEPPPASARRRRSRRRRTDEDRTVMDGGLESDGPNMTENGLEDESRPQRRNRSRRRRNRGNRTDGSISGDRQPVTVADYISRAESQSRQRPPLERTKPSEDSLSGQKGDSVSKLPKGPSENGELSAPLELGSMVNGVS
UniProt Q86UY5, sequence (Q86UY5 whole entry, looked up): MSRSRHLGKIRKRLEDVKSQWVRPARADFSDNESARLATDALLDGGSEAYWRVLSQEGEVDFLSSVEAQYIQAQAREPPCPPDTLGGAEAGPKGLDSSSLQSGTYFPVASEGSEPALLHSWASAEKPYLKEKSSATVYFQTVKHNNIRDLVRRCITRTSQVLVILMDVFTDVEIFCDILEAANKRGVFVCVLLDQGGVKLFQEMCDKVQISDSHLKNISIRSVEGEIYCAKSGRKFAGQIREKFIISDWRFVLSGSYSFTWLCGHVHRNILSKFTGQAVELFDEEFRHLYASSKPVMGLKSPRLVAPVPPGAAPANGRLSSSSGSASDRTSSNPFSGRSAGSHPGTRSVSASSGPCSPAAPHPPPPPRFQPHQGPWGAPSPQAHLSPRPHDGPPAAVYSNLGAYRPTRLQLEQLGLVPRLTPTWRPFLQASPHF
UniProt O75071, sequence (O75071 whole entry, looked up): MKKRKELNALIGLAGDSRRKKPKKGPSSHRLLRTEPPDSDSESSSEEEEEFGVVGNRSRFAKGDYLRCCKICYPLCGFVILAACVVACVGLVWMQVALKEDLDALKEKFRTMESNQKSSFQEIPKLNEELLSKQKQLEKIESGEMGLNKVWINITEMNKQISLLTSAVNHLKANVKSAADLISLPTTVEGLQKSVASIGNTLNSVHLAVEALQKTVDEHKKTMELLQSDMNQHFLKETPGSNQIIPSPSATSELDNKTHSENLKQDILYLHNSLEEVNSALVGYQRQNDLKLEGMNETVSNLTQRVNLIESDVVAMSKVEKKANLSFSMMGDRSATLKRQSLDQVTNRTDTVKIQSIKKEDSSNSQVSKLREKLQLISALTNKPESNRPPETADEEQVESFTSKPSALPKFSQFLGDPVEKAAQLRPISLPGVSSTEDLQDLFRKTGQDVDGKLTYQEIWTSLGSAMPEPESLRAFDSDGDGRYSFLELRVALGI
UniProt Q9NX74, sequence (Q9NX74 whole entry, looked up): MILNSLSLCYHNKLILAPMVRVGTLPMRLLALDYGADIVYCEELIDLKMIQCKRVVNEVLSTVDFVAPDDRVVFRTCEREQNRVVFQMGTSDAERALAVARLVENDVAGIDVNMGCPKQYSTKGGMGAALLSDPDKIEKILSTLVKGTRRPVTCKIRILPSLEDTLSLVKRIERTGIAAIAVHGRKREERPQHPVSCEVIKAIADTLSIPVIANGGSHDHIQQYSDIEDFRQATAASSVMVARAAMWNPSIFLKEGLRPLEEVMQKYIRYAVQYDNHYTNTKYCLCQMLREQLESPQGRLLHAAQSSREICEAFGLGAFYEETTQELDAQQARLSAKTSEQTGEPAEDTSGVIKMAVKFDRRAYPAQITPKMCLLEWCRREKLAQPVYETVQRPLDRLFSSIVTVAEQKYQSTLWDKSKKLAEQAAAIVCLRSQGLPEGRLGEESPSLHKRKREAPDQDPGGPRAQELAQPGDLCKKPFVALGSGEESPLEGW
UniProt Q13409, sequence (Q13409 whole entry, looked up): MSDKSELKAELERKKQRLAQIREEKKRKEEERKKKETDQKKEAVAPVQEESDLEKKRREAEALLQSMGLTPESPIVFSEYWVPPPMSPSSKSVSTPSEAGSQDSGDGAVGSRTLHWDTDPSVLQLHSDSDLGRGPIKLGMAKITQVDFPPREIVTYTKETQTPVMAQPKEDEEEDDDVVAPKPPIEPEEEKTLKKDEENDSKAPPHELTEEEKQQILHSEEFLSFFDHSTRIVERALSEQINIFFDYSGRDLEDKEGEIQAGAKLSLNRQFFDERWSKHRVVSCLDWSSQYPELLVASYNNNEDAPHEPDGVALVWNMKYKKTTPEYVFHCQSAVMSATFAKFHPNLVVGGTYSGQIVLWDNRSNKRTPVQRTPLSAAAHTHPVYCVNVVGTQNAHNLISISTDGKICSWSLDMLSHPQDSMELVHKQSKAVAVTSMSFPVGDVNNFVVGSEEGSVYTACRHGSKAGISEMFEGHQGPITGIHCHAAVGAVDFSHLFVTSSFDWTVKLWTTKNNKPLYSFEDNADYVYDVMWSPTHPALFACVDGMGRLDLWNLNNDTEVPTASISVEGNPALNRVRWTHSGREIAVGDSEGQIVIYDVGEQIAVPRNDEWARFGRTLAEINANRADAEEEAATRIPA
UniProt P06241, sequence (P06241 whole entry, looked up): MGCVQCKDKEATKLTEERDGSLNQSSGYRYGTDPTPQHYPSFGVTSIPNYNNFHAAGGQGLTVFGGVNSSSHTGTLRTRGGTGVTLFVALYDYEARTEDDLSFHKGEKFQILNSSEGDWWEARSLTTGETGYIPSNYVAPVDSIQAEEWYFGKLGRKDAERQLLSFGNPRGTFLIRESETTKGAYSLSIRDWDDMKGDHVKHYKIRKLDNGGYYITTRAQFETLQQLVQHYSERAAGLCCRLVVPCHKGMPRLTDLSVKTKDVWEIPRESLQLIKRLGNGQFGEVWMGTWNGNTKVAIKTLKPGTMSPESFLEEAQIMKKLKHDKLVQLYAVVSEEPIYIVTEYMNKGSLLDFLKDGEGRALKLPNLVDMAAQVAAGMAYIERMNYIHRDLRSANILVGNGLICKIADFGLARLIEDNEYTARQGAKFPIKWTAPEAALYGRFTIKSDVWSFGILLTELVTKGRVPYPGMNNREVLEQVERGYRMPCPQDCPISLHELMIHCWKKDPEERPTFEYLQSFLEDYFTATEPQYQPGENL
UniProt Q9H4H8, sequence (Q9H4H8 whole entry, looked up): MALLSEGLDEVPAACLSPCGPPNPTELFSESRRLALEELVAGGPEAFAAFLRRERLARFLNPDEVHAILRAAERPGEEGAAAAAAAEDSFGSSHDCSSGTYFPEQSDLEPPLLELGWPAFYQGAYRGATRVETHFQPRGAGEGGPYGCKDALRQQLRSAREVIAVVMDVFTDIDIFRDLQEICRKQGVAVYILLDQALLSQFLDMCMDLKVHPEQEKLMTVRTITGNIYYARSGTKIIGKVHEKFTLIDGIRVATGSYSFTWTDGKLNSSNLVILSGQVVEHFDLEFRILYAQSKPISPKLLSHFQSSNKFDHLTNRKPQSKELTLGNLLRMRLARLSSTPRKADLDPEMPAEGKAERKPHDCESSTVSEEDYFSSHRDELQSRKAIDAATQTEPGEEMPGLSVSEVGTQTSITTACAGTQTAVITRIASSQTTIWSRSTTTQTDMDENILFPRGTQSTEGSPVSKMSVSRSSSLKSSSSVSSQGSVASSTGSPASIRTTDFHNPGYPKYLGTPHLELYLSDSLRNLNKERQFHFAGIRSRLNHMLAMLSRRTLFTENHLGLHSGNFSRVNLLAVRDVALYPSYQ
UniProt P19525, sequence (P19525 whole entry, looked up): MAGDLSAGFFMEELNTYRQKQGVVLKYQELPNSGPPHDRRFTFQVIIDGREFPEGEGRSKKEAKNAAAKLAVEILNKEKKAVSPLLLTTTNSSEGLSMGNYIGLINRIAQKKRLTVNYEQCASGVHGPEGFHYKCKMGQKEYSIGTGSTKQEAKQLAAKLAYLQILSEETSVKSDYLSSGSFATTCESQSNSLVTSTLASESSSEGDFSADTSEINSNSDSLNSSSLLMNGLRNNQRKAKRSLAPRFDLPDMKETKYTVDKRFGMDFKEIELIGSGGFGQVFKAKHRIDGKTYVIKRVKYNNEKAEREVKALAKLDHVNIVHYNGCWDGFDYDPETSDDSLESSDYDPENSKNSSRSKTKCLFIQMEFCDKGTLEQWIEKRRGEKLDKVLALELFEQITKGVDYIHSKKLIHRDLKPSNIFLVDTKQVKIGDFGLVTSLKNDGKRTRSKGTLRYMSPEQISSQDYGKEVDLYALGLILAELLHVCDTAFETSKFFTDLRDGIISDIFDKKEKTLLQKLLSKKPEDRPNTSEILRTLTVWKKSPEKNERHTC
UniProt Q9H410, sequence (Q9H410 whole entry, looked up): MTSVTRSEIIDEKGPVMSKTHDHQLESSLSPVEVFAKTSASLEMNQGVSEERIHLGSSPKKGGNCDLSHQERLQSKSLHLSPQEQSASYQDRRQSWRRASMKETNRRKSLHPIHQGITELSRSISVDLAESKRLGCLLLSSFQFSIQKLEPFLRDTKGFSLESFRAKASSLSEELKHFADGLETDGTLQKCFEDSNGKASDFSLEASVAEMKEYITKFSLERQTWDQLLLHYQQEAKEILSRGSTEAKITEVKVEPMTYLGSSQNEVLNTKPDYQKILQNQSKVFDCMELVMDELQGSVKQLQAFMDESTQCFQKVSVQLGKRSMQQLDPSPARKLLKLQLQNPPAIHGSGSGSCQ

Compound in the first assay: CN1CCc2c(c3ccccc3n2Cc2ccc(C(=O)NO)cc2)C1 [Tubastatin A]
Put plainly: log2 fold change, soluble protein after heating vs DMSO (PISA); higher = thermal stabilisation; K562 lysate, 10 uM; active = over 0.2 and 3.5 SD of the protein, either way, in both replicates (recomputed). A digest of the protocol:
(§1)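 Values give the log-two fold change in thermal stability against solvent controls, from duplicates. Crude K562 extract at 1 mg/mL protein, made by dounce homogenisation in PBS pH 7.4 with 1 mM MgCl2, was treated with 10 μM compound for 30 min. After 3 min heating across 48°C-58°C, aliquots were pooled, adjusted to 0.5% NP-40 at 4°C and centrifuged at 21,000xg for 90 min. The supernatant was measured by TMTpro 16plex LC-MS/MS with channel sums equalised.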
As for FYN (UniProt P06241), the log2 fold change is 0.03 (inactive).
Turning to GAA (UniProt P10253), the log2 fold change is 0.098 (inactive).
Same read-out and setting: in the case of FXR2 (UniProt P51116) it was -0.159 (inactive).
In the case of FPGT (UniProt O14772), the log2 fold change is -0.111 (inactive).
On the same count and under the same terms, in the case of FHOD1 (UniProt Q9Y613) it was -0.129 (inactive).
The same measure, in the same setting: in the case of EFCAB14 (UniProt O75071) it was 0.077 (inactive).
On to DSN1 (UniProt Q9H410), for which the log2 fold change is -0.087 (inactive).
As to FAM83D (UniProt Q9H4H8), the log2 fold change was -0.044 (inactive).
On the same count and under the same terms, the figure for EWSR1 isoform 5 (UniProt Q01844) is 0.101 (inactive).
Turning to FAM83A (UniProt Q86UY5), the log2 fold change is -0.039 (inactive).
For GABPB1 isoform 3 (UniProt Q06547), the log2 fold change was -0.299 (active).
The same measure, in the same setting: the figure for DUS2 (UniProt Q9NX74) is -0.084 (inactive); for EIF2AK2 (UniProt P19525) it is -0.099 (inactive).

Compound in a further assay: CNC(=O)C1=CC=CC=C1NC2=NC(=NC=C2Cl)NC3=C(C=C(C=C3)N4CCOCC4)OC
The assay is described as above. A digest of the protocol:
as §1
Turning to GEMIN4 (UniProt P57678), the log2 fold change was 0.078 (inactive).
Same read-out and setting: in the case of ERAL1 (UniProt O75616) it was -0.03 (inactive); in that of EMC7 (UniProt Q9NPA0), -0.037 (inactive); in that of EED, A0A5F9ZI63, 0.039 (inactive).
For FAM118B (UniProt Q9BPY3), the log2 fold change was -0.002 (inactive).
In the case of GBF1 (UniProt Q92538), the log2 fold change is 0.032 (inactive).
On the same count and under the same terms, the figure for FAT2 (UniProt Q9NYQ8) is -0.123 (inactive); for FLT4 (UniProt P35916) it is -0.428 (active).
Still for that read-out and setting: the figure for ERLIN1 (UniProt O75477) is -0.001 (inactive); for EAPP (UniProt Q56P03) it is 0.078 (inactive).
For GIGYF2 (UniProt Q6Y7W6), the log2 fold change is 0.052 (inactive).
Same read-out and setting: the figure for FOXK1 (UniProt P85037) is 0.025 (inactive); for EIF2B4 (UniProt Q9UI10) it is -0.004 (inactive); for GAPDH (UniProt P04406) it is 0 (inactive).
On to EEF1AKMT4 (UniProt P0DPD7), for which the log2 fold change is 0.074 (inactive).
Same read-out and setting: in the case of FYCO1 isoform 4 (UniProt Q9BQS8) it was -0.001 (inactive); in that of ETHE1 (UniProt O95571), -0.014 (inactive); in that of FBXO22 (UniProt Q8NEZ5), -0.074 (inactive).
For the target EP300 (UniProt Q09472), the log2 fold change was -0.026 (inactive).
For the target GEMIN2 (UniProt O14893), the log2 fold change is 0.001 (inactive).
Same read-out and setting: in the case of DYNC1I2 isoform 2 (UniProt Q13409) it was -0.02 (inactive); in that of DYNC1I2 isoform 5 (UniProt Q13409), -0.021 (inactive).
For FBXO45 (UniProt P0C2W1), the log2 fold change was -0.035 (inactive).
The same measure, in the same setting: in the case of FYN (UniProt P06241) it was -0.009 (inactive); in that of GAA (UniProt P10253), -0.047 (inactive).
Consider FXR2 (UniProt P51116), for which the log2 fold change was -0.083 (inactive).
Still for that read-out and setting: in the case of FPGT (UniProt O14772) it was -0.011 (inactive).
Turning to FHOD1 (UniProt Q9Y613), the log2 fold change was 0.014 (inactive).
Turning to EFCAB14 (UniProt O75071), the log2 fold change is 0.01 (inactive).
Same read-out and setting: the figure for DSN1 (UniProt Q9H410) is 0.076 (inactive); for FAM83D (UniProt Q9H4H8) it is 0.005 (inactive).
Same read-out and setting: the figure for EWSR1 isoform 5 (UniProt Q01844) is -0.017 (inactive).
Still for that read-out and setting: in the case of FAM83A (UniProt Q86UY5) it was 0.061 (inactive); in that of GABPB1 isoform 3 (UniProt Q06547), -0.055 (inactive).
As to DUS2 (UniProt Q9NX74), the log2 fold change is 0.013 (inactive).
Take EIF2AK2 (UniProt P19525): the log2 fold change was 0.091 (inactive).

Compound in a further assay: CNC(=O)c1ccc(Nc2ncc(C(F)(F)F)c(NCc3nccnc3N(C)S(C)(=O)=O)n2)cc1 [defactinib]
The assay is described as above. A digest of the protocol: as §1
As to GEMIN4 (UniProt P57678), the log2 fold change was -0.014 (inactive).
For ERAL1 (UniProt O75616), the log2 fold change was 0.027 (inactive).
As to EMC7 (UniProt Q9NPA0), the log2 fold change is 0.02 (inactive).
On to EED, A0A5F9ZI63, for which the log2 fold change was 0.003 (inactive).
As to FAM118B (UniProt Q9BPY3), the log2 fold change was 0.037 (inactive).
Consider GBF1 (UniProt Q92538), for which the log2 fold change is 0.007 (inactive).
On the same count and under the same terms, in the case of FAT2 (UniProt Q9NYQ8) it was -0.034 (inactive); in that of FLT4 (UniProt P35916), 0.004 (inactive).
The same measure, in the same setting: the figure for ERLIN1 (UniProt O75477) is -0.024 (inactive); for EAPP (UniProt Q56P03) it is -0.017 (inactive).
On the same count and under the same terms, the figure for GIGYF2 (UniProt Q6Y7W6) is 0.017 (inactive); for FOXK1 (UniProt P85037) it is 0.003 (inactive); for EIF2B4 (UniProt Q9UI10) it is 0.03 (inactive).
On to GAPDH (UniProt P04406), for which the log2 fold change is 0.012 (inactive).
On to EEF1AKMT4 (UniProt P0DPD7), for which the log2 fold change is 0.03 (inactive).
Still for that read-out and setting: in the case of FYCO1 isoform 4 (UniProt Q9BQS8) it was -0.002 (inactive); in that of ETHE1 (UniProt O95571), -0.008 (inactive); in that of FBXO22 (UniProt Q8NEZ5), 0.01 (inactive).
On the same count and under the same terms, in the case of EP300 (UniProt Q09472) it was 0.066 (inactive); in that of GEMIN2 (UniProt O14893), -0.006 (inactive).
Same read-out and setting: the figure for DYNC1I2 isoform 2 (UniProt Q13409) is 0.001 (inactive).
On to DYNC1I2 isoform 5 (UniProt Q13409), for which the log2 fold change is -0.011 (inactive).
Consider FBXO45 (UniProt P0C2W1), for which the log2 fold change was -0.009 (inactive).
Still for that read-out and setting: the figure for EPB41, A0A2R8Y783 is 0.05 (inactive); for FYN (UniProt P06241) it is 0.038 (inactive).
The same measure, in the same setting: in the case of GAA (UniProt P10253) it was -0.513 (active); in that of FXR2 (UniProt P51116), -0.117 (inactive).
For FPGT (UniProt O14772), the log2 fold change was 0.008 (inactive).
Turning to FHOD1 (UniProt Q9Y613), the log2 fold change is 0.033 (inactive).
Turning to EFCAB14 (UniProt O75071), the log2 fold change is -0.007 (inactive).
On the same count and under the same terms, in the case of DSN1 (UniProt Q9H410) it was 0.059 (inactive).
Same read-out and setting: the figure for FAM83D (UniProt Q9H4H8) is -0.007 (inactive); for EWSR1 isoform 5 (UniProt Q01844) it is -0.011 (inactive); for FAM83A (UniProt Q86UY5) it is -0.055 (inactive).
Still for that read-out and setting: the figure for GABPB1 isoform 3 (UniProt Q06547) is -0.025 (inactive).
On to DUS2 (UniProt Q9NX74), for which the log2 fold change was 0.016 (inactive).
Same read-out and setting: in the case of EIF2AK2 (UniProt P19525) it was 0.049 (inactive).

The values are drawn from the supplement of paper PMC10849652.
